IL1B secr inh: blocks inflammasome-driven IL-1 beta release; THP-1 LPS/ATP IL-1B secretion, AlphaLISA, 16 h; stronger effect = lower value; activity change, % at 57.5 µM; actives 4.7% (n = 360,000); AID 743279; in the data active = activity change below about -50%; inconclusive = mostly about -30% to -49%; note: % is set by controls: 0 for no effect and ±100 for the full control effect
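THP-1 cells pretreated 1 hr with compounds (up to 57.5 uM final), then stimulated with LPS (250 ng/mL final) plus ATP (1.25 mM final); secreted IL-1B measured by AlphaLISA after 16 hr, decreased signal indicating inhibition.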
D3 ag: activates the human D3 dopamine receptor; D3R DiscoveRx beta-arrestin cells, luminescence, 90 min; max activation, %; AID 652048; actives 0.58% (n = 410,000); P35462; in the data active = max activation above about 30%; note: 0% is about no effect
Target sequence (P35462 whole entry, looked up): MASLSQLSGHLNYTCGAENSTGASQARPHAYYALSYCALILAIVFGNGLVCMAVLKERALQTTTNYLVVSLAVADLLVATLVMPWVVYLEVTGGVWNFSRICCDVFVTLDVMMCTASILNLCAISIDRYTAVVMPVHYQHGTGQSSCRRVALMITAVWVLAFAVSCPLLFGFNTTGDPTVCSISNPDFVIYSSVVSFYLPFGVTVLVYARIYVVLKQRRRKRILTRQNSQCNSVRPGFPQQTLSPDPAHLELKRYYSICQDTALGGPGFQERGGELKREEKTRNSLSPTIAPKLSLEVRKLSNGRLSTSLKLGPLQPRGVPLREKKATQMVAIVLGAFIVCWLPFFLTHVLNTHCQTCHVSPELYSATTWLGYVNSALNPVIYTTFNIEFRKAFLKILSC
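Agonist mode: compounds and dopamine controls were applied to plated cells for 90 min at 37 degrees C after an overnight attachment at 1500 cells/well. Luminescent read-out followed 30 - 60 minutes at room temperature with DiscoveRx detection reagent.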
ClpP mod: qHTS Assay for Activators of ClpP; ATP-dependent Clp protease proteolytic subunit (Bacillus subtilis (strain 168)), P80244; actives 1.9% (n = 340,000); purified B. subtilis ClpP, FRET peptide cleavage, 20 min; Potency, µM (titrated, usually from 57.5 µM), for the others: top-dose activity change, negative = active; active = well fitted falling curve with a large enough effect; inconclusive = small, poorly fitted or top-dose-only effect; inactive = no such curve, though single readings can be large or run the other way; note: potency is the fitted concentration of half-maximal effect; the source files actives as falling curves though it sought activators and does not explain the sign; nearly all actives have a fitted effect of over 65% in size
Target sequence (P80244 whole entry, looked up): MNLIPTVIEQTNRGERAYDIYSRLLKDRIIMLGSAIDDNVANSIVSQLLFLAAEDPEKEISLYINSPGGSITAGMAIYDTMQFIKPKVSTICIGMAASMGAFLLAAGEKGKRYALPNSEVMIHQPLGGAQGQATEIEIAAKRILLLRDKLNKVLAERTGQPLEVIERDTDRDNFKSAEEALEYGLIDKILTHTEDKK
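FRET quenching reversal measured ClpP activation: 10 microg/mL B. subtilis ClpP at pH 8 with the FRET-FV decapeptide, read at 430 nm after 320 nm excitation. The 20-min minus 0-min signal was scaled between DMSO/no-enzyme wells and ADEP (5.8 microM final).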
DT40 TDP1 no CPT: qHTS for Inhibitors of human tyrosyl-DNA phosphodiesterase 1 (TDP1): qHTS in cells in absence of CPT; actives 15% (n = 420,000); Potency, µM (titrated, usually from 46.2 µM), inactives show at the highest dose activity change, negative = growth inhibition, hits mostly inhibitors; DT40 Tdp1-/- hTDP1 cells, no CPT, ATP luminescence, 48 h; note: potency is the fitted concentration of half-maximal effect; % is set by controls: 0 for no effect and ±100 for the full control effect; nearly all actives have a fitted effect of over 55% in size
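Chicken DT40 Tdp1-/- cells complemented with human TDP1, screened without camptothecin (DMSO vehicle only), 400 cells/well. Compounds pin-transferred, cells incubated at 37 °C for at least 48 hr. Growth read as ATP-dependent luminescence (CellTiter-Glo, 30 min at RT).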
DT40 TDP1 CPT: DT40-hTDP1 cell growth loss with CPT. chicken DT40 Tdp1-/-;hTDP1 cells + 20 nM CPT, ATP luminescence, 48 h. Potency, µM (titrated, usually from 46.2 µM), for inactives: at the top dose activity change, negative = growth inhibition, actives largely listed as inhibitors. actives 12% (n = 420,000); note: potency is the fitted concentration of half-maximal effect; % is set by controls: 0 for no effect and ±100 for the full control effect; nearly all actives have a fitted effect of over 55% in size
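Cell growth measured by CellTiter-Glo luminescence after a minimum 48 h, 37 C compound exposure with 20 nM CPT in Tdp1-knockout DT40 cells stably expressing hTDP1, seeded 400/well; qHTS titration format.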
D3 antag: antagonists of human D3 dopamine receptor | max response, negative = inhibition, % | D3R cells, DiscoveRx beta-arrestin luminescence, antagonist mode; stronger effect = lower value | AID 652054 | actives 2.5% (n = 360,000); in the data active = max response below about -50%; inconclusive = no clear call, values can overlap the other calls; note: % is set by controls: 0 for no effect and ±100 for the full control effect
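Cells plated overnight at 1500 cells/well, then exposed to library compounds with dopamine controls for 90 minutes at 37 degrees C. DiscoveRx reagent added for 30–60 minutes at room temperature; luminescence read, quantitative HTS format.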
Numbers without * were called inactive; ? = inconclusive; . = no result shown; ! = not active in a repeat. Rows were chosen to be rich in hits. Some 21% of all compounds tested hit in one or more screens of this group. Unless noted, calls come from the whole dose curve; as a rule, active = well fitted inhibition curve with a large enough effect; inconclusive = small, poorly fitted or top-dose-only effect; inactive = flat fitted curve, though single readings scatter.

SMILES	IL1B secr inh	D3 ag	ClpP mod	DT40 TDP1 no CPT	DT40 TDP1 CPT	D3 antag
O=C(Nc1cccc(F)c1)c1cccnc1NCCc1ccccc1	-60*	0	?	?	?	10
CCOc1ccc(CCNC(=O)c2cn(-c3cccc(OC)c3)c(=O)c3ccccc23)cc1	.	14	-15%	21µM*	?	.
Cc1cn2c(=O)c(S(=O)(=O)N3CCN(c4cc(Cl)ccc4C)CC3)c(C)nc2s1	.	8	-6%	-2%	2%	.
NNC(=O)c1cc(Cl)ccc1Cl	1	-1	-1%	9%	0%	-16
O=C(Nc1cccc(S(=O)(=O)N2CCCCCC2)c1)C1CCN(C(=O)c2ccc(Cl)cc2)CC1	?	-2	.	?	18µM*	2
CC(=O)N1N=C(c2ccncc2)CC1c1ccccc1O (configuration not stated)	106	1	.	0%	11%	14
Cc1ccc(C(=O)NCC(=O)N2CCN(c3ccccc3O)CC2)s1	-17	0	-3%	2.9µM*	-3%	-21
Cc1csc(C(=O)O)c1NC(=O)c1c(Cl)cccc1Cl	28	-7	1%	-5%	-9%	0
CCOC(=O)c1ccc(NCc2nc3ccccc3[nH]2)cc1	13	5	-7%	16µM*	16µM*	-6
Cc1cccc(Oc2coc3cc(OCC(=O)NC4CCCCC4)ccc3c2=O)c1	.	1	0%	23µM*	21µM*	.
Cc1ccc(NC(=O)/C=C/c2ccc(Cl)cc2)c(Br)c1	.	-1	-2%	.	.	.
CN(CC(=O)Nc1ccc(Cl)cc1)C(=O)CCc1ccccc1	-16	-8	.	3%	-8%	-2
CC(=O)c1cccc(-c2cnc3c(NC=O)cc(-c4ccccc4F)cn23)c1	157	11	?	?	?	48
CC1=C(C(=O)N(C(C)C)C(C)C)CC(CC(=O)NCCc2ccccn2)C(=O)N1Cc1ccc(C(C)(C)C)cc1 (configuration not stated)	-23	-11	1%	?	16µM*	0
Cc1cc(C)c(OCC(=O)N(Cc2ccc(N(C)C)cc2)C2CCS(=O)(=O)C2)c(C)c1 (configuration not stated)	-72*	0	.	23µM*	-7%	2
CCOc1ccccc1NC(=O)CN1C(=O)NC(Cc2c[nH]c3ccccc23)C1=O (configuration not stated)	0	4	0%	2%	-4%	11
O=C(Nc1cccc(Cl)c1)c1ccc(S(=O)(=O)NCC2CCCO2)cc1 (configuration not stated)	?	2	2%	?	-30%	-17
NC1=NC(=Nc2ccc(S(=O)(=O)N3CCOCC3)cc2)c2ccccc21	-51*	-1	.	-77%	?	10
Cc1ccc(OCC(=O)NNC(=S)NC(=O)c2ccc(Br)o2)c(C)c1	28	3	1%	13µM*	?	6
COc1ccc(-c2cc3nc(-c4ccccc4)cc(N4CCC(O)CC4)n3n2)cc1	-151*	-3	.	?	?	6
COc1ccccc1NC(=O)NCCN1CCN(C(=O)Nc2ccccc2OC)CC1	-9	1	1%	-12%	5%	-2
COc1ccc(/C=N/NC(=O)c2ccc(F)cc2)cc1CN1CCc2cc(OC)c(OC)cc2C1C (configuration not stated)	-59*	-4	-5%	18µM*	?	0
C=CCc1cccc2cc(C(=O)NC)c(=O)oc12	-2	-1	22µM*	-5%	-1%	23
COC(=O)c1ccccc1NC(=O)Cn1c(CCC(=O)O)ccc1-c1cccs1	8	1	-4%	-28%	12%	11
COc1ccccc1NC(=O)Cn1c(=O)n(Cc2nc(C)no2)c(=O)c2cc3c(cc21)OCO3	.	2	?	-23%	3%	.
SMILES	IL1B secr inh	D3 ag	ClpP mod	DT40 TDP1 no CPT	DT40 TDP1 CPT	D3 antag
Cc1n[nH]c(C)c1S(=O)(=O)N1CCCC(C(=O)NC2CCCc3ccccc32)C1 (configuration not stated)	6	4	-1%	18µM*	21µM*	23
COc1ccc(-c2nc3c(c(=O)[nH]c(=O)n3Cc3ccccc3)n2CCO)cc1	51	-23	1%	-9%	2%	-1
COc1cc(CNC(=O)Nc2nc(C(N)c3ccccc3)cs2)cc(OC)c1OC (configuration not stated)	-21	3	-2%	-20%	4%	12
S=C(S)O[C@@H]1C[C@@H]2C[C@H]1[C@@H]1CCC[C@H]21	.	.	.	-21%	-30%	.
CS(=O)(=O)n1nc(-c2ccco2)nc1NCc1ccccc1Cl	.	0	-2%	18µM*	?	.
O=C(O)C(Oc1ccc2cc(-c3ccc(Cl)cc3)c(=O)oc2c1)c1ccccc1 (configuration not stated)	-7	-1	4%	0%	-7%	-8
Cc1ccc(-n2ncc3c(N(CCO)Cc4ccccc4)ncnc32)cc1	.	6	?	8.2µM*	12µM*	.
CCc1ccc(CNC(=O)CSc2cc(=O)n(C)c3ccc(Cl)cc23)cc1	.	-14	-14%	23µM*	23µM*	.
CC(C)(C)c1ccc(C(=O)N2CCC2(C)C(=O)Nc2cccc3ccccc23)cc1 (configuration not stated)	-16	3	-3%	23µM*	16µM*	0
CC(C)c1c(C(=O)N/N=C/c2ccc(Cl)cc2Cl)nnn1-c1nonc1N	32	2	1%	?	0%	-2
CN(Cc1cc(Cl)cc(Cl)c1)CC(C(=O)c1ccccc1)c1ccccc1 (configuration not stated)	-79*	-4	-1%	7.3µM*	6.5µM*	-23
CCc1nc2ccccc2n2c(-c3ccc(C)cc3)c3c(=O)n(C)c(=O)n(C)c3c12	.	-6	-15%	?	?	.

Source: PubChem (National Center for Advancing Translational Sciences (NCATS))
